Source: PubChem BioAssay
TROY NFkB inh: inhibitors of TROY-dependent NF-kB signaling. inhibition, % at 10 µM. Q293 LMP1-TROYcd NF-kB luciferase reporter, 4 h. AID 1347056. actives 0.98% (n = 360,000);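 active = compounds whose plate-normalised and pattern-corrected inhibition of the luciferase reporter signal at the single screening dose is 50% or more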
Peg3 prom inh-1: reduces Peg3 promoter-driven luciferase expression in HeLa; HeLa PEG-Prom luciferase reporter, luminescence, overnight; inhibition, % at 20 µM; actives 1.7% (n = 360,000);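 active = inhibition of at least 50% at 20 µM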
TWEAK Fn14 block: inhibitors of TWEAK-Fn14 interaction signaling; inhibition, % at 10 µM; AID 1159606; TWEAK-stimulated Fn14 reporter cells, luciferase luminescence, 8 h; actives 2% (n = 360,000); in the data active = inhibition above about 50%
KKLEB tox: reduces viability of KKLEB cystic fibrosis airway cells; actives 0.36% (n = 360,000); KKLEB CF airway cells viability, ATPlite luminescence, overnight; hits give low values; cells stimulated with P. aeruginosa culture filtrate; activity change (cytotoxicity), % at 5 µM;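 active = corrected activity change at or below -50% at 5 µM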
HIF-2a block: inhibitors of HIF-2a; actives 0.72% (n = 360,000); inhibition, % at 18.8 µM; 786-0 RCC cells HIF-2a reporter, luciferase luminescence, overnight;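 active = inhibition of the luminescence signal of 40% or more relative to plate controls, in a single-dose primary screen at 18.75 µM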
CF NFkB block: blocks PAF-induced NF-kB reporter in cystic fibrosis cells; actives 0.86% (n = 360,000); AID 588850; inhibition, % at 5 µM; KKLEB NF-kB-GFP reporter, GFP fluorescence overnight;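 active = at least 50% inhibition at 5 µM, scaled per plate between neutral and stimulator controls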;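 also: PAF is a Pseudomonas aeruginosa culture filtrate used as stimulus; plate controls were PAF-stimulated DMSO wells for no effect and unstimulated DMSO wells for full effect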
Peg3 prom inh-2: confirmation of Peg3 promoter inhibitors | shares compounds with Peg3 prom inh-1 | HeLa PEG-Prom luciferase reporter, luminescence, overnight | inhibition, % at 20 µM | actives 84% (n = 1,300);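 active = at 20 µM dose, 40% or more inhibition averaged across four replicates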
The depositor's hits bear a star; . = no result given. This is a sample that favours compounds with a hit; in the whole collection about 4% have one here.

SMILES	TROY NFkB inh	Peg3 prom inh-1	TWEAK Fn14 block	KKLEB tox	HIF-2a block	CF NFkB block	Peg3 prom inh-2
Cc1[nH]nc(S(=O)CC(=O)O)c1[N+](=O)[O-] (configuration not stated)	88*	51*	61*	-4	24	-17	26
COc1ccc(C(=O)NC(=O)Nc2cc(C)ccn2)cc1	79*	72*	97*	-55*	-24	7	38
CN(C)CCNC(=O)/C(=C/c1ccc(-c2ccc(Cl)cc2)o1)NC(=O)c1ccccc1	-14	100*	-23	-18	8	30	97*
Nc1sc(-c2ccccc2)cc1C(=O)NCCc1ccc(Cl)cc1	.	.	.	.	-17	.	.
CCN(CC)CCSc1nnc2c3cc(C)ccc3n(Cc3ccccc3)c2n1	5	64*	-8	-6	14	-31	46*
Cc1c(C(=O)NCc2ccc(Cl)c(Cl)c2)sc(=O)n1Cc1cccc(F)c1	20	22	-15	6	13	-40	.
O=C(Nc1cccc(Cl)c1)Nc1cccc(C(=O)O)c1	-51	-28	-3	-13	-17	2	.
Cc1nn(-c2ccccc2)c(N)c1-c1ccccc1	-63	-196	-5	-4	-251	10	.
CC[C@@H](C)[C@H](NC(=O)Cc1c(C)c2cc3c(C)coc3c(C)c2oc1=O)C(=O)O	9	6	12	-30	17	14	.
CCOCCCNC(=O)/C(C#N)=C/c1ccc(-c2ccc(S(=O)(=O)N3CCOCC3)cc2)o1	8	45	24	-11	17	13	.
CCc1noc(C)c1C(=O)NNC(=O)COc1cc(C)ccc1C	-2	7	2	8	5	4	.
COc1cccc(C(=O)c2sc(NC(C)C)nc2N)c1	-22	105*	21	-3	-93	78*	76*
N/C(=N\OC(=O)c1cccc([N+](=O)[O-])c1)c1ccccn1	9	-173	23	13	-170	-37	.
CCc1ccc(/C=C2\SC(=S)N(CCCC(=O)Nc3cc(C)on3)C2=O)cc1	81*	72*	70*	6	77*	-12	66*
CC(=O)NC(c1ccc2ccccc2c1)c1ccc2cccnc2c1O (configuration not stated)	35	64*	10	-3	29	-43	71*
COc1ccc(CNC(=S)NCc2ccc(Cl)cc2)cc1OC	25	11	22	10	6	20	.
O/N=C(\c1ccc(Cl)cc1Cl)c1ncc(C(F)(F)F)cc1Cl	40	57*	9	6	16	2	47*
Cc1ccc(C(=O)N/C(=C\c2ccc(-c3cccc([N+](=O)[O-])c3)o2)C(=O)NCCCN(C)C)cc1	5	87*	-20	-12	-10	16	93*
CC(=O)c1c(OCC(=O)O)ccc2c(C)cc(=O)oc12	-9	8	6	-4	9	4	.
CCS(=O)(=O)c1nnnn1-c1ccccc1S(C)(=O)=O	1	58*	27	1	21	29	38
CCc1ccc(C(=O)COC(=O)c2nn(C)c(=O)c3ccccc23)cc1	6	-3	-2	-14	13	25	.
CC(C)C[C@@H](CN1CCCC1CN1C(=S)NC[C@@H]1Cc1ccccc1)N1C[C@H](Cc2ccc(O)cc2)N(CCc2ccccc2)C1=S (some centres not stated)	7	.	32	.	-10	.	.
[O-]/C(=C(\C(=S)Nc1cccc2ccccc12)[n+]1ccccc1)c1cccs1	27	-2	6	-4	-6	-4	.
CCN1CCN(Cc2c(O)ccc3c2O/C(=C\C=C\c2ccccc2)C3=O)CC1	-24	108*	30	-3	92*	21	77*
Cc1c(C(N)=O)c(-c2ccccc2)nn1-c1ccccc1	-11	7	0	1	13	0	.
SMILES	TROY NFkB inh	Peg3 prom inh-1	TWEAK Fn14 block	KKLEB tox	HIF-2a block	CF NFkB block	Peg3 prom inh-2
CCCCCn1c(SCCOCC)nc2c1c(=O)[nH]c(=O)n2C	2	8	3	-5	8	2	.
COc1ccc(NC2=NC(=S)N(c3ccccc3C)C23CCCCC3)cc1	-10	0	5	7	14	-34	.
C/C(=N\N=C(N)N)c1ccc(Cl)c(Cl)c1	18	105*	18	-13	5	4	83*
Cc1ccc(-n2c(N)c(C(=O)Nc3c(C)n(C)n(-c4ccccc4)c3=O)c3nc4ccccc4nc32)cc1	12	76*	-6	-47	-13	15	51*
CC(=O)CCc1ccc(Oc2nc(-c3cccnc3)nc3ccccc23)cc1	7	66*	-8	-18	9	35	40
O=C1CCCC[C@@H](O)[C@H](O)C[C@H](c2ccccc2)O1	-22	.	23	.	6	.	.
CCOc1ccc2nc(SCC(=O)c3ccccc3)sc2c1	-55	-212	-47	4	-204	7	.
COc1ccc(-c2cc(=O)oc3cc(OCC(C)=O)ccc23)cc1	-11	12	-22	-6	-15	23	.
COC(=O)c1ccc(CNC(=O)CN(CCC(C)C)S(=O)(=O)c2ccc3c(c2)OCCO3)cc1	19	35	0	-1	17	-14	.
CCOC(=O)c1c2ccc(OCC(=O)NN)cc2n2ccccc12	-18	15	-25	7	15	-25	.
CC1CCCCC1=NNC(=O)c1ccccc1 (configuration not stated)	-40	2	-15	2	-2	-16	.
CN(C)CC1CCC/C(=C\c2ccc(OC(=O)/C=C/c3ccccc3)cc2)C1=O (configuration not stated)	3	101*	-10	-1	-11	-5	100*
O=C(NC1CCCCCCC1)c1cc(F)c(F)cc1Cl	-42	-154	-30	3	-158	6	.
Cc1c(C(=O)N/N=C/c2cccc(O)c2)nnn1-c1nonc1N	-21	-23	-11	12	-30	-2	.
COc1cc(/C=C/c2ccc3cccc(O)c3n2)ccc1O	-58	103*	-25	1	-296	-40	57*
CC1(C)CC(NCCN2CCN(C3=CC(=C(C#N)C#N)CC(C)(C)C3)CC2)=CC(=C(C#N)C#N)C1	23	50*	22	-9	9	9	44*
O=C(NC(=O)c1ccccc1)Nc1ccccn1	73*	90*	95*	-22	75*	12	77*
